Hits are enriched below; roughly 2.4% of the tested compounds scored in any of these assays.
Peg3 imprint: induces erasure of genomic imprints in mouse ES cells | mouse ES Peg3-LacZ reporter, beta-gal luminescence, 40 h | Potency, µM (titrated, usually from 60.7 µM), for inactives: at the highest dose activity change, positive = activation, most hits filed as activators | hit rate 0.02% among 110,000
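Readout: BetaGlo luminescence (5 min, room temp) for LacZ from the normally silent maternal Peg3 allele in female Peg3LacZ-Neo ES cells. Cells 300/well, 40 h, 37C, 5% CO2. Data normalized per plate to negative controls.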
FLuc inh: blocks Photinus pyralis firefly luciferase activity; P08659; purified firefly luciferase, luminescence, 8 min; Potency, µM (doses to about 57.1 µM), without a hit: at the highest dose activity change, negative = inhibition, most hits filed as inhibitors; hit rate 2.2% among 72,000; AID 411; also: % is scaled to controls: 0 for no effect and ±100 for the full control effect; nearly all actives have a fitted effect of over 40% in size
Target sequence (P08659 whole entry, looked up): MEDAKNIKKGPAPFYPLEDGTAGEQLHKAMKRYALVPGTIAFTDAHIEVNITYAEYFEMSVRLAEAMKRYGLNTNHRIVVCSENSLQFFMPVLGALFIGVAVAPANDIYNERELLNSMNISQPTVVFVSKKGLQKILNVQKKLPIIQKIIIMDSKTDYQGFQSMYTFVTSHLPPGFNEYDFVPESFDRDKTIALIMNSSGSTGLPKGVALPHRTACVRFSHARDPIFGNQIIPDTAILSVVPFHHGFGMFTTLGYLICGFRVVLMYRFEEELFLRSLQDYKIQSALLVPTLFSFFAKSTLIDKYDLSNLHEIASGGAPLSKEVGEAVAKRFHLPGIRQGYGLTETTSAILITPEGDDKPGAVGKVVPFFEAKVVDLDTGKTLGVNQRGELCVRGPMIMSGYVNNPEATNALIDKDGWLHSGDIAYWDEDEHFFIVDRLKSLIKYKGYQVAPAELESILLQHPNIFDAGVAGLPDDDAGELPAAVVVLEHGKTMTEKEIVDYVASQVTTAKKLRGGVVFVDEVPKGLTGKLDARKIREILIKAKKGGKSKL
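Inhibition of light generation by firefly luciferase from ATP and luciferin was profiled with concentration-response curves per sample, ATP held at 10 uM within the enzyme's linear range. Plates were read by luminescence after an 8-minute ambient incubation.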
IkB signaling: suppresses IkB signaling in ABC-DLBCL reporter cells | ABC-DLBCL IkBa-CBG/CBR dual luciferase ratio, 4 h; response scale: scaled: untreated 0%, proteasome inhibitor 100% | Potency, µM (series often up to 57.1 µM), without a hit: at the highest dose IkBa stabilization activation | hit rate 0.04% among 110,000; active = well fitted curve in the direction sought with a large enough effect in the signal ratio, not every such curve was filed as active; inconclusive = small, poorly fitted or top-dose-only effect, or a change in a side signal; the % refers to the signal ratio;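 also: the direction sought is a rising ratio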
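In this assay, an IκBα–CBG68 fusion accumulates when IKK-driven degradation is blocked; native CBR normalizes for cell number. OCI-Ly3 cells were treated 4 h with compound and doxycycline, then green and red light read after Chroma-Glo addition.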
p53ts 39C kill: cytotoxicity in p53ts cells at nonpermissive temperature; H1299-p53A138V viability at 39C, ATP luminescence, 24 h; Potency, µM (titrated, usually from 46.1 µM), for inactives: top-dose activity change, negative = cell killing, hits mostly cytotoxic; hit rate 1.5% among 130,000; AID 902; also: % is scaled to controls: 0 for no effect and ±100 for the full control effect; nearly all actives have a fitted effect of over 55% in size
p53ts 32C tox: p53ts cell cytotoxicity, permissive temperature; H1299-p53A138V at 32C, ATP luminescence viability, 24 h; Potency, µM (titrated, usually from 46.1 µM), for inactives: at the highest dose activity change, negative = cytotoxicity, most hits filed as cytotoxic; hit rate 0.93% among 130,000; AID 924;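 also: 0% = DMSO and -100% = full killing by reference compound; nearly all actives have a fitted effect of over 55% in size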
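ATP-content luminescence (ATPlite) read-out after 24 h compound exposure at 32C in H1299-p53A138V cells (600/well). Tested up to 46 uM. Normalized to DMSO (0%) and 100 uM tamoxifen (100% killing); Hill-fit AC50.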
Numbers without * were called inactive; ? = inconclusive; · = no result shown; ! = not active in a repeat; [ ] = dose if it differs, or a comment. Unless noted, calls follow the shape of the dose curve; as a rule, active = well fitted curve in the direction sought with a large enough effect; inconclusive = small, poorly fitted or top-dose-only effect, or another doubt; inactive = no such curve, though single readings can be large; an effect the other way counts as inactive or inconclusive. Potency is read from the fitted curve at half-maximal effect.

SMILES	Peg3 imprint	FLuc inh	IkB signaling	p53ts 39C kill	p53ts 32C tox
Cc1ccc(NC(=O)c2ccc(CN3CC(=O)N4CCCCC4C3=O)cc2)cc1C (stereo not given)	·	·	·	·	-4%
Cc1cc(C)c(S(=O)(=O)Nc2ccc(-c3ccc(N4CCC(C)CC4)nn3)cc2)cc1C	-8%[10.9 µM]	·	23%	39%	-15%
CC(C)CN1C(=O)c2ccc(C(=O)Nc3nccs3)cc2C1=O	-3%	13µM*	6%	2%	-8%
CCc1cc2c(=O)c(-c3ccc4c(c3)OCCO4)coc2cc1OC(=O)c1ccco1	-37%	-18%	-2%	7.9µM*	5µM*
O=c1c2cc3c(cc2nc2sc(Nc4ccccc4)nn12)OCO3	-4%[10.9 µM]	·	-1%	16µM*	13µM*
CC(C)(C)NC(=O)NC(=O)COc1ccccc1C#N	-69%	20µM*	?	13µM*	13µM*
CC(C)c1nc(SCC(=O)N2CCCC2)c2ccccc2n1	-40%	7.9µM*	?	-24%	?
CCOC(=O)CSc1nc(N)c(C(=O)Nc2ccc(N(C)C)cc2)s1	·	13µM*	·	·	·
N#C/C(=C\c1ccc(-c2cccc(Cl)c2)o1)C(=O)Nc1cccc(C(F)(F)F)c1	-20%[10.9 µM]	·	2%	13µM*	-1%
Cc1cc(Br)ccc1NC(=O)COc1cc(=O)n(C)c2ccccc12	-14%[10.9 µM]	·	-2%	?	-2%
C/C(=C\COc1cc(=O)[nH]c2ccccc12)CC[C@@H](O)C(C)(C)O	·	-2%[11.4 µM]	1%[11.4 µM]	·	·
COc1ccc(N(CC(=O)N2CCc3ccccc3C2)S(=O)(=O)c2ccc(C)cc2)cc1Cl	-11%[10.9 µM]	·	?	2%	6%
Cc1nc2cc(NC(=O)N3c4ccccc4CC3C)ccc2o1 (stereo not given)	-40%	13µM*	2%	10µM*	10µM*
Cc1ccccc1-n1c(SCc2ccc(Cl)cc2)nc2[nH]ncc2c1=O	-11%[10.9 µM]	·	?	-11%	27%
Cc1ccc2c(CC(=O)N3CCc4ccccc43)coc2c1	-61%	20µM*	1%	?	-24%
CCn1c(=N)c(C(=O)NCC2CCCO2)cc2c(=O)n3cc(C)ccc3nc21 (stereo not given)	-6%[10.9 µM]	·	1%	3%	-6%
CN(Cc1ccccc1)c1nc2c(c(=O)[nH]c(=O)n2C)n1C	-1%	-3%	0%	9%	-2%
CCOC(=O)c1ccc(N2C(=O)c3n[nH]c(-c4ccco4)c3C2c2ccccc2OC)cc1 (stereo not given)	-10%[10.9 µM]	·	?	-22%	80%
O=C(Nc1scc(-c2ccccc2)c1C(=O)O)c1ccco1	-86%	-9%	?	?	?
O=C(NNc1ncnc2c1cnn2-c1ccccc1)c1ccccc1	7%[10.9 µM]	·	?	-18%	-6%
COc1cc(NS(=O)(=O)c2ccc3oc(=O)c4ncn(C)c4c3c2)cc(OC)c1	8%[10.9 µM]	·	4%	?	-29%
CN(C)S(=O)(=O)c1ccc2c(c1)/C(=C/c1cc3c([nH]1)CCCC3)C(=O)N2	-16%	25µM*	-15%	-8%	-9%
CCOc1ccccc1N1CC(c2nc3ccccc3n2CCOc2ccc(C(C)(C)C)cc2)CC1=O (stereo not given)	-11%[10.9 µM]	·	-2%	13µM*	?
CCOC(=O)c1c(-c2ccccc2)csc1NC(=O)c1cc(-c2ccc(Cl)cc2)on1	-5%[10.9 µM]	·	?	14%	6%
CC(=O)c1cc2c(cc1NC(=O)Nc1cccc(Cl)c1)OCCO2	0%	-5%	2%	7%	-17%
SMILES	Peg3 imprint	FLuc inh	IkB signaling	p53ts 39C kill	p53ts 32C tox
CCOC(=O)c1sc(NC(=O)c2ccc(C)o2)nc1C	-86%	13µM*	?	7.9µM*	7.9µM*
Cc1c(Cl)cccc1NS(=O)(=O)c1ccc(-c2cnc(C3CC3)o2)cc1	-30%[10.9 µM]	·	-1%	-10%	14%
Cc1cccc(NC(=O)c2ccc(S(=O)(=O)N(C)C)cc2)n1	-28%	-2%	2%	-3%	1%
O=C(Oc1cccnc1)c1ccco1	·	0%[25.5 µM]	·	·	·
O=C(Nc1ccccc1C(F)(F)F)c1noc2c1CCCCC2	-9%[10.9 µM]	·	3%	13µM*	13µM*
COc1ccc(-c2ccc(-c3nnn(CC(=O)N4CCOCC4)n3)cc2)cc1	-7%	1.6µM*	2%	?	2.5µM*
COc1cc(S(=O)(=O)NCCc2c(C)[nH]c3ccccc23)c(C)cc1C	-12%[10.9 µM]	·	?	?	9%
CN(c1ccccc1C(=O)Nc1ccc2c(c1)OCO2)S(C)(=O)=O	10%	-1%	4%	9%	3%
O[C@@H]1CC[C@H]2Cc3ccccc3N=C21	·	2%[11.4 µM]	-1%[11.4 µM]	·	·
CCCCNc1ncnc2c1cnn2-c1ccc(Cl)cc1	-27%	10µM*	4%	-28%	-26%
CCOc1ccc(NC(=O)CC2C(=O)N(c3ccc(F)cc3)C(=O)N2CCc2sccc2C)cc1 (stereo not given)	7%[10.9 µM]	·	?	-15%	-10%
Cc1ccc2nc(-c3ccc(NC(=O)c4ccc(S(C)(=O)=O)cc4)cc3)sc2c1	?	·	0%	7%	2%
CCOc1ccc2nc(N3CCC(C(=O)N4CCN(c5ncccn5)CC4)CC3)sc2c1	-6%	-19%	10%	-25%	-29%
Cc1ccccc1-c1nnc(-c2ccccc2)o1	-66%	13µM*	?	-12%	-22%
O=C(N/N=C/c1ccc(O)cc1O)c1cc(-c2ccccc2)n[nH]1	·	·	·	10µM*	-16%
CCCCCN=c1ccn(Cc2ccccc2)c2ccccc12	-20%	25µM*	?	?	-21%
O=C(NCC(c1ccco1)S(=O)(=O)c1cccs1)c1ccc(C(F)(F)F)cc1 (stereo not given)	8%[10.9 µM]	·	?	-24%	-4%
CC1(C)Cc2c(sc(NC(=O)c3ccco3)c2C#N)CO1	-59%	7.9µM*	-3%	13µM*	10µM*
CC(C)c1cc(C(F)(F)F)n2nc(C(=O)Nc3ccc4c(c3)OCO4)cc2n1	-15%	20µM*	0%	-13%	-15%
Nc1ccc2oc(-c3ccc4nc[nH]c4c3)nc2c1	·	·	·	14µM*	8.9µM*
COCCCNC(=O)c1cc(-c2ccc(OC)cc2)nc2n[nH]c(-c3ccc(Cl)cc3)c12	-2%[10.9 µM]	·	0%	-1%	5%
c1ccc2c(c1)NC(c1ccncc1)n1c-2nc2ccccc21 (stereo not given)	·	-29%[25.5 µM]	·	·	·
Cc1ccc(-n2nnc(-c3nsc(NC(=O)c4cccc(Cl)c4)n3)c2C)cc1C	-8%[10.9 µM]	·	-3%	1%	2%
Cc1ccc(C)c(Nc2nn3c(=O)c4ccc(C(=O)NCCC5=CCCCC5)cc4nc3s2)c1	22%[10.9 µM]	·	-1%	23%	?
Cc1ccccc1C(=O)N1CCCCC1CCN1CCCCC1 (stereo not given)	-13%[10.9 µM]	·	?	-25%	1%
Cc1cccn2cc(-c3ccccc3)nc12	-82%	10µM*	3%	?	13µM*
COc1cc(C(=O)Nc2ccc3c(c2)OCCO3)c(-n2cnnn2)cc1OC	5%	3%	0%	-10%	4%
Cc1ccnc(NC(c2cc(C)ccc2O)c2ccc3cccnc3c2O)c1 (stereo not given)	-14%[10.9 µM]	·	?	13µM*	?
COc1ccc(/C=C\C(=O)Nc2ccccc2C(=O)O)cc1OC	-66%	32µM*!	?	13µM*	16µM*
